GLS inh = qHTS for Inhibitors of Glutaminase (GLS); Glutaminase kidney isoform, mitochondrial (Homo sapiens), O94925; GLS enzymatic activity, qHTS titration; Potency, µM (titrated, usually from 45.5 µM), without a hit: at the top dose activity change, negative = inhibition, most hits filed as inhibitors; 0.21% of 410,000 active; AID 624170, 2012; also: % is scaled to controls: 0 for no effect and ±100 for the full control effect
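Compounds were pin-transferred onto hKGA, after which L-glutamine (1 mM solution) and a detection mix of glutamate oxidase, HRP and Amplex Red were added. Initial and 30 min RT fluorescence reads were collected.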
BAZ2B block = qHTS Assay for Inhibitors of BAZ2B; Potency, µM (series often up to 114 µM), without a hit: at the top dose activity change, negative = inhibition, actives largely listed as inhibitors; AID 504333, 2011; 4.4% of 360,000 active; Bromodomain adjacent to zinc finger domain protein 2B (Homo sapiens), Q9UIF8; AlphaScreen BAZ2B-H3K14Ac peptide displacement; also: % is scaled to controls: 0 for no effect and ±100 for the full control effect; nearly all actives have a fitted effect of over 60% in size
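Multi-concentration screen (max 110 uM) measuring displacement of acetylated histone H3 peptide from BAZ2B by AlphaScreen, using 50 nM protein, 50 nM peptide and 10 ug/mL streptavidin donor plus Ni-chelate acceptor beads.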
JMJD2A Tudor inh = qHTS Assay for Inhibitors of JMJD2A-Tudor Domain | Potency, µM (doses to about 114 µM), without a hit: at the highest dose activity change, negative = inhibition, most hits filed as inhibitors | Lysine-specific demethylase 4A (Homo sapiens), O75164 | AID 504339, 2011 | 4.4% of 390,000 active | AlphaScreen JMJD2A-Tudor / H3K4me3 peptide binding; also: % is scaled to controls: 0 for no effect and ±100 for the full control effect; nearly all actives have a fitted effect of over 50% in size
HP1b chromo inh = HTS for Inhibitors of HP1-beta Chromodomain Interactions with Methylated Histone Tails; AlphaScreen HP1-beta / biotin-H3K9me3 peptide binding; Potency, µM (series often up to 114 µM), without a hit: at the top dose activity change, negative = inhibition, most hits filed as inhibitors; 0.56% of 390,000 active; also: nearly all actives have a fitted effect of over 70% in size
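HP1-beta protein (50 nM final) preincubated 30 min at room temperature with biotinylated H3(1-18)K9me3 peptide (50 nM) in PBS pH 7.4, 0.01% Tween-20, then compound added for 30 min. AlphaScreen streptavidin donor/nickel chelate acceptor beads (10 ug/mL final), 30 min dark, luminescence read.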
G9a inh = qHTS Assay for Inhibitors of Histone Lysine Methyltransferase G9a; AID 504332, 2011; 8.8% of 350,000 active; Potency, µM (titrated, usually from 102 µM), without a hit: top-dose activity, negative = inhibition, usual class: inhibitors; G9a H3K9 monomethylation, AlphaScreen, 2 h; Histone-lysine N-methyltransferase EHMT2 (Homo sapiens), Q96KQ7; also: % is scaled to controls: 0 for no effect and ±100 for the full control effect; nearly all actives have a fitted effect of over 75% in size
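Signal arises when biotinylated H3K9 peptide, once monomethylated, bridges streptavidin donor and antibody-captured acceptor beads. Enzyme at 20 nM was preincubated 15 min with test compounds; peptide 500 nM and SAM 20 uM then reacted for 2 h.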
An asterisk follows results filed as active; ? = inconclusive; · = no result given; [ ] = remark or other dose. Rows were chosen to be rich in hits. Some 10% of all compounds tested hit in one or more screens of this group. Calls follow the shape of the dose curve; as a rule, active = well fitted curve in the direction sought with a large enough effect; inconclusive = small, poorly fitted or top-dose-only effect, or another doubt; inactive = no such curve, though single readings can be large; an effect the other way counts as inactive or inconclusive. Potency is read from the fitted curve at half-maximal effect.

SMILES | GLS inh | BAZ2B block | JMJD2A Tudor inh | HP1b chromo inh | G9a inh
COCCOC(=O)C(C#N)c1nc2ccccc2nc1N1CCN(Cc2ccccc2)CC1 (stereo not given) | 7% | ? | ? | ? | ?
Cc1ccc(-c2cc(C(=O)NCCCN3CCOCC3)no2)cc1 | 4% | 8% | -17% | 24% | 3%[12.7 µM]
Cc1ccc(-c2cnc3n2CCCCC3)cc1 | -3% | -12% | -26% | 16% | -1%
O=C(COc1ccc(Br)cc1)Nc1ccccc1N1CCCC1 | -4% | -19% | 1% | 32% | 45µM*
C=CCn1c(O)c(C2=c3ccccc3=NC2=O)sc1=Nc1ccc(O)cc1 | 4% | 22µM* | 22µM* | ? | -28%[12.7 µM]
CCOc1ccccc1/C=N/Nc1ccc(Cl)nn1 | -1% | -36% | -15% | 17% | 9%
COc1cccc([C@@H]2CC=C(C(=O)O)[C@H](c3ccccc3F)N2S(=O)(=O)c2ccc(C)cc2)c1 | 33% | 79µM* | -6% | 53% | 14%[2.33 µM]
CCNC(=S)N/N=C/c1cc(C)n(-c2ccc(Cl)cc2)c1C | -12% | 28µM* | 50µM* | ? | ?
CCCCOc1ccccc1C1NC(=O)NC(C)=C1C(=O)OCCOCC (stereo not given) | 0% | 7% | -13% | 27% | 1%
CCN(C(=O)CSc1ccc2c(c1)OCCO2)C1CCS(=O)(=O)C1 (stereo not given) | -10% | 58% | -7% | 53% | 22%[59 µM]
COc1ccc(C(=O)Nc2ccc(S(=O)(=O)N3CCOCC3)cc2)cc1OC | 5% | 1% | -15% | 14% | -11%
O=C(Nc1ccc2c(c1)nc1n2CCN(C2CCCCC2)C1)c1ccco1 | 2% | -11% | -15%[11.4 µM] | 27% | -136%[59 µM]
COc1ccc(CN2CCC(N3CC(C)OC(C)C3)CC2)c(OC)c1 (stereo not given) | 4% | 32µM* | 0.79µM* | 40µM* | 8.9µM*
CC(C)n1c(-c2ccc(C(C)(C)C)cc2)n[nH]c1=S | ? | -31% | 28µM* | 15% | 2.5µM*
c1cncc(-c2csc(-c3cccnc3)n2)c1 | 2% | 0% | -5% | 34% | -10%
COc1cccc(-c2cc(C(=O)Nc3cc(Cl)ccc3O)on2)c1 | -10% | ? | ? | -1% | 13µM*
CCc1nnc(N/N=C/c2ccccc2Cl)n1N | ? | ? | 89µM* | 16% | 22%[0.501 µM]
CCOC(=O)C1CCCN(Cc2ccccc2C)C1 (stereo not given) | 1% | 71µM* | 5µM* | ? | 2.5µM*
O=C(O)[C@@H]1[C@H]2C[C@H]3c4[nH]c5ccccc5c4CCN3C[C@@H]2CC[C@@H]1O | ? | ? | 56µM* | -36% | ?
Cc1ccc(NC(=O)CSc2nc(-c3ccco3)nc3cc(=O)[nH]n23)cc1C | -23% | 40µM* | -34% | 28% | ?
CCN(CC)S(=O)(=O)c1cc([N+](=O)[O-])ccc1NNC(=O)Nc1ccc(F)cc1 | · | -37% | ? | -3% | ?
COc1ccc(CC(C)N2CCN(c3cccc(C(F)(F)F)c3)CC2)cc1OC (stereo not given) | 22% | ? | ? | -3% | ?
CCc1ccc(N2CC(c3nnc(NC(=O)c4ccco4)s3)CC2=O)cc1 (stereo not given) | 2% | -19% | -14% | 11% | 14µM*
NS(=O)(=O)c1ccc(-c2ccc(C=O)o2)cc1 | -4% | -3% | -8%[11.4 µM] | 51% | -42%
COCCCN(C(=S)NC(=O)c1ccc(Br)cc1)c1c(N)n(Cc2ccccc2)c(=O)[nH]c1=O | 6% | -9% | -25% | -14% | 50µM*
COc1cccc(C2=CC(=O)CC(c3ccco3)C2)c1 (stereo not given) | 3% | · | -35% | -3% | ·
Cn1c(=O)c2c(nc(N3CCCCC3)n2CCCNC2=NCCCC2)n(C)c1=O | -2% | -3% | -9% | 33% | 19%[12.7 µM]
CC(=NNC(=S)N1CCN(c2ccccn2)CC1)c1nccs1 | 17% | · | 13µM* | ? | ·
O=C(O)CCCN1C(=O)C(=O)/C(=C(/O)c2ccc(Cl)cc2)C1c1ccccc1 (stereo not given) | 6% | -3% | ? | 30% | ?
Cc1ccc(-c2nc(CS(=O)CC(=O)NCc3ccc(F)cc3)c(C)o2)cc1 (stereo not given) | -1% | -3% | -18% | 16%[57 µM] | -10%
